These results are taken from PubChem BioAssay (Tox21).

Records with an inconclusive call do not appear. Unmarked numbers belong to inactive results. Calls of active or inactive are those of the source. Calls come from the whole dose curve; as a rule, active = well fitted cell-killing curve with a large enough effect in the repeat runs; inconclusive = weak or mixed curves, or effect the other way; inactive = no such curve, though single readings can be large or run the other way.
% is set by controls: 0 for no effect and ±100 for the full control effect.

The nature of the assay: qHTS assay to identify small molecule antagonists of the glucocorticoid receptor (GR) signaling pathway - cell viability counter screen (AID 720693). Note: nearly all actives have a fitted effect of over 55% in size. The note with it: GR-bla HeLa viability, CellTiter-Glo luminescence, 18 h, with 5 nM dexamethasone present; series mostly up to 58.5 µM; viability change, negative = cytotoxic: at the top concentration. An excerpt: National Center for Advancing Translational Sciences [NCATS]
NIH Chemical Genomics Center [NCGC]
U.S. Environmental Protection Agency [EPA]
National Institutes of Environmental Health Sciences [NIEHS]
National Toxicology Program [NTP]
U.S. Food and Drug Administration [FDA]
The Glucocorticoid receptor (GR) is one of the members of the nuclear receptor family of ligand-dependent transcription factors. GR plays a critical role in carbohydrate, protein and lipid metabolisms and programmed cell death. CellSensor GR-bla HeLa cell line (Invitrogen) contains a beta-lactamase reporter gene under the control of the glucocorticoid response element stably integrated into HeLa cells, a cervical cancer cell line that expresses glucocorticoid receptor. The activation of the reporter gene under culture conditions can be detected by fluorescence intensity. This cell line has been used to screen the Tox21 10K compound library and to identify the compounds that inhibit the GR signaling. The cytotoxicity of the Tox21 compound library against the GR-bla HeLa cell line was tested in parallel by measuring the cell viability using CellTiter-Glo assay in the same wells.
Tox21 Assay Protocol Summary:
The GR-bla HeLa cells were dispensed at 1500 cells/5 ul/well in 1536-well black wall/clear bottom plates using a Multidrop Combi (ThermoFisher Scientific, Waltham, MA) dispenser. After the assay plates were incubated at a 37 C/5% CO2 incubator for 4 hours, 23 nL of compounds dissolved in DMSO, positive controls or DMSO only was transferred to the assay plate by a pintool station (Kalypsys, San Diego, CA), followed by addition of 1 uL of dexamethasone (5 nM, final concentration in the well). The plates were incubated at 37 C for 18 hours. After 1 uL of LiveBLAzerTM B/G FRET substrate was added using a Flying Reagent Dispenser (Aurora Discovery, San Diego, CA), the plates were incubated at room temperature (RT) for 2 hours, and fluorescence intensity was measured by an Envision plate reader (PerkinElmer, Shelton, CT). After measurement of bla assay, 3 ul CellTiter-Glo (Promega, Madison, WI) was added to measure the cytotoxicity and the plates were then incubated at RT for 30 min. The luminescence was measured using a ViewLux (Perkin Elmer) plate reader.
Turning to `CC(CCc1ccc2c(c1)OCO2)NN` (stereo not given), the “viability change, negative = cytotoxic” value is -4.16%.

On to `CC(N)CN` (stereo not given), for which the “viability change, negative = cytotoxic” value is 7.82% [at 78.9 µM].

As for `CCOC(=O)/C=C/C(=O)O`, the “viability change, negative = cytotoxic” value is -15.1%.

For `Nc1nccs1`, the “viability change, negative = cytotoxic” value was -1.66%.

For the compound `O=C(N/N=C/c1ccc([N+](=O)[O-])o1)c1ccc(O)cc1`, the “viability change, negative = cytotoxic” value was 7.6% [at 27 µM].

With `O=C(CCCN1CCC(O)(c2ccc(Br)cc2)CC1)c1ccc(F)cc1`, the “viability change, negative = cytotoxic” value was -12.2% [at 27 µM].

On to `COc1ccc(CCC(=O)c2c(O)cc(O[C@@H]3O[C@H](CO)[C@@H](O)[C@H](O)[C@H]3O[C@@H]3O[C@@H](C)[C@H](O)[C@@H](O)[C@H]3O)cc2O)cc1O`, for which the “viability change, negative = cytotoxic” value is 11.2%.

Consider `CC1=C(/C=C/C(C)=C\C=C\C(C)=C\C(=O)O)C(C)(C)CCC1`, for which the “viability change, negative = cytotoxic” value was 8.35%.

On to `C[C@@H]1C[C@H]2[C@@H]3CCC4=CC(=O)C=C[C@]4(C)[C@@]3(F)[C@@H](O)C[C@]2(C)[C@H]1C(=O)CO`, for which the “viability change, negative = cytotoxic” value was -12.7%.

For `CSc1ccc(Oc2ccc(S(N)(=O)=O)cc2CN(C)C)cc1C`, the “viability change, negative = cytotoxic” value was 3.23%.

Consider `NC(=O)N(O)[C@@H]1C=C[C@H](Oc2cccc(Oc3ccc(F)cc3)c2)C1`, for which the “viability change, negative = cytotoxic” value is 5.84%.

In the case of `OC/C(Br)=C(\Br)CO`, the “viability change, negative = cytotoxic” value is -7.16%.

On to `Cc1cnc(C)c(C)n1`, for which the “viability change, negative = cytotoxic” value is 14.2% [at 78.9 µM].

`C[N+]1(C)CCC(=C(c2ccccc2)c2ccccc2)CC1`: the “viability change, negative = cytotoxic” value is -18.5% [at 27 µM].

For `CCCCCCCCSCCO`, the “viability change, negative = cytotoxic” value is -9.55%.

In the case of `Fc1ccccc1[C@@H](F)COC1CCC(Nc2ncnc3[nH]ncc23)CC1` (stereo not given in full), the “viability change, negative = cytotoxic” value is 8.44%.

Take `CCCCCC=CCC=CCCCCCCCC(=O)OCC`: the “viability change, negative = cytotoxic” value is 0.43%.

As to `O=C(O)c1snc(Cl)c1Cl`, the “viability change, negative = cytotoxic” value was 12.6%.

As to `C=CCCCCCCCCCCCCCCCC`, the viability change, negative = cytotoxic is -0.145% [at 7.04 µM].

`CCC(C)=O`: the “viability change, negative = cytotoxic” value is 4.52%.

As for `CC(=O)Oc1ccc(C(=C2CCCCC2)c2ccc(OC(C)=O)cc2)cc1`, the “viability change, negative = cytotoxic” value was 5.57%.

On to `CC(=O)OCC(=O)[C@@]12OC(C)(C)O[C@@H]1C[C@H]1[C@@H]3C[C@H](F)C4=CC(=O)C=C[C@]4(C)[C@@]3(F)[C@@H](O)C[C@@]12C`, for which the “viability change, negative = cytotoxic” value was -0.449% [at 27 µM].

With `CCCC1C(CC)=CC(CC)=CN1c1ccccc1` (stereo not given), the “viability change, negative = cytotoxic” value was 7.97%.

As to `CC(C)(C)C(=O)O`, the “viability change, negative = cytotoxic” value is 2.13% [at 78.9 µM].

Regarding `Cc1cc(S(=O)(=O)O)ccc1N=Nc1c(O)ccc2ccccc12`, the “viability change, negative = cytotoxic” value is -9.13%.

Take `CC(=O)Nc1ccc(N)cc1`: the “viability change, negative = cytotoxic” value is 0.832% [at 78.9 µM].

With `CC1=NN(c2ccc(C(=O)O)cc2)C(=O)C1`, the “viability change, negative = cytotoxic” value is 16%.

Take `C=CC(=C)CCCC(C)(C)OC(C)=O`: the “viability change, negative = cytotoxic” value was -6.1%.

For `CCCCC/C(=C\c1ccccc1)CO`, the “viability change, negative = cytotoxic” value was -2.42% [at 78.9 µM].

Turning to `CC(C)OCC1CO1` (stereo not given), the “viability change, negative = cytotoxic” value was 1.03%.

As for `Cc1ccccc1N1C(=O)c2cc(S(N)(=O)=O)c(Cl)cc2NC1C` (stereo not given), the Potency result was “inactive”.

`c1ccc(COCc2ccccc2)cc1`: the “viability change, negative = cytotoxic” value is -3.29% [at 78.9 µM].

For the compound `CCOC(=O)c1ccccc1OC`, the “viability change, negative = cytotoxic” value was 4.92%.

As to `O=C(Nc1ccc([N+](=O)[O-])cc1)Nc1ccc([N+](=O)[O-])cc1`, the “viability change, negative = cytotoxic” value is 0.722%.

`Fc1c(F)c(F)c(Br)c(F)c1F`: the “viability change, negative = cytotoxic” value was 9.24%.

As for `CCCCOC(=O)CCS`, the “viability change, negative = cytotoxic” value was 15.7%.

As to `CC(C)c1nnc2ccc(-c3ocnc3-c3cc(F)ccc3F)cn12`, the “viability change, negative = cytotoxic” value was -0.593%.

For `CC1CC(=O)NN=C1c1ccc(NCC(C)(C)NCC(O)COc2cc(Cl)ccc2C#N)cc1` (stereo not given), the “viability change, negative = cytotoxic” value was 12%.

For `COC(=O)CC(=O)C(C)(C)C`, the “viability change, negative = cytotoxic” value is 2.44%.

Regarding `CC1(C)C(=O)N(Br)C(=O)N1Cl`, the “viability change, negative = cytotoxic” value is -1.92%.
